In PubChem BioAssay (Tox21):
Results filed as inconclusive are left out. Activity calls are given as the source filed them. Unless noted, the call rests on the fitted dose curve; in most records, active means well fitted curve in the direction sought with a large enough effect in the repeat runs; inconclusive means weak or mixed curves; inactive means no such curve, though single readings can be large; an effect the other way counts as inactive or inconclusive.

Key:
[1] = qHTS assay to identify small molecule agonists of the RXR signaling pathway - cell viability counter screen (AID 1159529); further: nearly all actives have a fitted effect of over 50% in size
Procedure, shortened: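 RXR-alpha-UAS-bla HEK 293T cells in medium with 2% charcoal-stripped FBS were pre-incubated 5 hr, then compound-treated 16 hr at 37 C. Viability was read by CellTiter-Glo luminescence in the same wells as the beta-lactamase assay, with tetraoctyl ammonium bromide as positive control.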

[2] = qHTS assay to identify small molecule antagonists of the retinoid acid receptor (RAR) signaling pathway - cell viability counter screen (AID 1159551); further: nearly all actives have a fitted effect of over 35% in size
Procedure, shortened: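 Following overnight attachment, C3RL4 reporter cells received DMSO-dissolved compounds and then retinol (1 uM final). Six hours later at 37 C, ATP content was measured by CellTiter-Glo luminescence.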

[3] = qHTS assay to identify small molecule antagonists of the retinoic acid receptor (RAR) signaling pathway (AID 1159552; further: nearly all actives have a fitted effect of over 50% in size)
Procedure, shortened: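 Retinol signaling pathway inhibitors screened in C3RL4 RARE-luciferase reporter cells seeded overnight at 37 C, then compounds added with 1 uM (final) retinol as pathway substrate. After 6 hr at 37 C, luciferase luminescence read after 30 min at room temperature.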

[4] = qHTS assay to identify small molecule agonists of the retinoic acid receptor (RAR) signaling pathway (AID 1159553); conditions: C3RL4 RARE luciferase reporter, agonist, 6 h; activation: at 73.3 µM (top of the series)
Procedure, shortened: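 Cell line C3RL4, RARE luciferase reporter. Treatment: compounds in DMSO, 6 hr, 37 C, 5% CO2, after overnight plating. Detection: luminescence, 30 min RT after reagent.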

[5] = qHTS assay to identify small molecule antagonists of the estrogen related receptor (ERR) signaling pathway from Tox21 library - cell viability counter screen (AID 1224834); further: nearly all actives have a fitted effect of over 30% in size
Procedure, shortened: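 Viability readout (CellTiter-Fluor fluorescence, 30 min at 37 C) multiplexed with the ERR assay; cells treated 17.5 h at 37 C with compounds delivered in DMSO.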

[6] = biological target: Luciferin 4-monooxygenase (Photinus pyralis) (UniProt P08659); assay: qHTS assay to identify small molecule inhibitors of firefly luciferase (AID 1224835); further: nearly all actives have a fitted effect of over 25% in size
Luciferin 4-monooxygenase (Photinus pyralis), sequence (P08659 whole entry, looked up): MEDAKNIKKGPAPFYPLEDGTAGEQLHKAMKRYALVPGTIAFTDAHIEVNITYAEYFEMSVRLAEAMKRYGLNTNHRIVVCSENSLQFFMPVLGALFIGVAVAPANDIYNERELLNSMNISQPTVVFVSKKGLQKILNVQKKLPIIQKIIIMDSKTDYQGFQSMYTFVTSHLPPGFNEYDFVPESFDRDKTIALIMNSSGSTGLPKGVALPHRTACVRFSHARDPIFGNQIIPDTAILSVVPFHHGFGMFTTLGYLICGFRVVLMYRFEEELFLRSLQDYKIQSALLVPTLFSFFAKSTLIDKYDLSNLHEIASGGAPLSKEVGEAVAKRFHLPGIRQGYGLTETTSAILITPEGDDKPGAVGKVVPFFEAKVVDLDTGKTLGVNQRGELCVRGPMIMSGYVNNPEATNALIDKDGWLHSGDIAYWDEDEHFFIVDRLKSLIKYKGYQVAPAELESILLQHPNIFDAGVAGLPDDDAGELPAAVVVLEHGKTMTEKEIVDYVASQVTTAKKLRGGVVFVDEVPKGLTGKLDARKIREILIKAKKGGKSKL
Procedure, shortened: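 Biochemical qHTS: compounds run as interplate titrations against purified firefly enzyme, with D-luciferin and ATP each at its KM concentration. Light output recorded by CCD imaging.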

[7] = qHTS assay to identify small molecule agonists of the constitutive androstane receptor (CAR) signaling pathway - cell viability counter screen (AID 1224836); further: nearly all actives have a fitted effect of over 45% in size
Procedure, shortened: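 HepG2 cells stably carrying hCAR and a CYP2B6-2.2kb reporter; 15-concentration compounds plus PK11195 (final 0.75 uM), 23 hr at 37 C/5% CO2. Viability read by CellTiter-Fluor fluorescence.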

[8] = qHTS assay to identify small molecule antagonists of the constitutive androstane receptor (CAR) signaling pathway - cell viability counter screen (AID 1224837); further: nearly all actives have a fitted effect of over 45% in size
Procedure, shortened: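 Fluorescence from CellTiter-Fluor served as the viability signal. Human hepatoma HepG2 cells stably bearing hCAR and CYP2B6-2.2kb received compound plus CITCO (50 nM final) for 23 hr.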

[9] = qHTS assay to identify small molecule antagonists of the estrogen related receptor signaling pathway with the pleiotropic PPARgamma coactivator (PGC) from Tox21 10K library - cell viability counter screen (AID 1224840; active means well fitted cell-killing curve with a large enough effect in the repeat runs, not every such curve was filed as active; further: nearly all actives have a fitted effect of over 40% in size)
Procedure, shortened: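 Compounds in DMSO, alongside positive and negative controls, were pinned onto PGC/ERR cells (2,000 per well). Exposure lasted 17.5 hours at 37 C, followed by a 30-minute CellTiter-Fluor incubation and fluorescence reading.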

[10] = biological target: Thyrotropin receptor (Homo sapiens) (UniProt P16473); assay: qHTS assay to identify small molecule agonists of the thyroid stimulating hormone receptor (TSHR) signaling pathway (AID 1224843; calls by dose curve; further: nearly all actives have a fitted effect of over 45% in size)
Thyrotropin receptor (Homo sapiens), sequence (P16473 whole entry, looked up): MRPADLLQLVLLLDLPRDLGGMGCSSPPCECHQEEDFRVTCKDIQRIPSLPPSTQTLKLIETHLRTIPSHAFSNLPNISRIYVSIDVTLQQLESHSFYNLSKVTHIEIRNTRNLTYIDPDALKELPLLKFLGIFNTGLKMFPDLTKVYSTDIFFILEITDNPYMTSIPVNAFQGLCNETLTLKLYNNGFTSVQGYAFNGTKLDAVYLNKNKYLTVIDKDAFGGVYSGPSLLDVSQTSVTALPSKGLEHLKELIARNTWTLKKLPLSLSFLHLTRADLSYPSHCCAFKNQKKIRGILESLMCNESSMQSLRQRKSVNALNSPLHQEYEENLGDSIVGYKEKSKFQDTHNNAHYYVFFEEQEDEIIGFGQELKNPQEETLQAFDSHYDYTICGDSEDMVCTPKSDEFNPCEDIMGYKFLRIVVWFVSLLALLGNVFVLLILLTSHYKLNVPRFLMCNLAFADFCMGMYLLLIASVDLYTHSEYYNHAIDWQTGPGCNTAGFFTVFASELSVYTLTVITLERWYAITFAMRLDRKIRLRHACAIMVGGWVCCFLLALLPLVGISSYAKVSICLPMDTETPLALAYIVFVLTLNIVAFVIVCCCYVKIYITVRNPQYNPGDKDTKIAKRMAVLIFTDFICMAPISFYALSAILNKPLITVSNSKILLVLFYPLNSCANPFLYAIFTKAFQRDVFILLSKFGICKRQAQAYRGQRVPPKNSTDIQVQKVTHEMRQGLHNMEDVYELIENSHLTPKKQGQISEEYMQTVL
Procedure, shortened: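 TSHR-HEK293 cells in agonist mode, 30 min room-temperature step, then cAMP measured by competitive HTRF (cAMP-d2 with anti-cAMP cryptate) after 1 h at room temperature. Tested at 15 concentrations in triplicate.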

[11] = qHTS assay to identify small molecule agonists of the hypoxia (HIF-1) signaling pathway - cell viability counter screen (AID 1224844; calls by dose curve; further: nearly all actives have a fitted effect of over 50% in size)
Procedure, shortened: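 Luminescent ATP content (CellTiter-Glo, 30 min, room temperature) served as the viability measure in HRE-bla ME-180 cells exposed to compounds for 17 hrs in low-serum medium (0.5% dialyzed FBS).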

[12] = qHTS assay to identify small molecule agonists of H2AX (AID 1224845; active means well fitted activation curve with a large enough effect in the signal ratio in the repeat runs, not every such curve was filed as active; the % refers to the signal ratio)
Procedure, shortened: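 Wild-type CHO-K1 cells, plated overnight, exposed 3hr at 37C to 15 concentrations (0.76% DMSO final). Lysed, then HTRF anti-pH2AX (S139) cryptate and anti-H2AX-d2 antibodies, 24 hr room temperature; 665/620 nm emission read.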

[13] = qHTS assay to identify small molecule agonists of the hypoxia (HIF-1) signaling pathway (AID 1224846; active means well fitted activation curve with a large enough effect in the signal ratio in the repeat runs, not every such curve was filed as active; the % refers to the signal ratio)
Procedure, shortened: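 Measured by blue/green FRET after loading CCF4-AM: beta-lactamase expressed from a hypoxia response element in ME-180 cells. Test agents were delivered in DMSO and left 17 hrs; cells had been plated 5 hrs earlier in low-serum (0.5% dialyzed FBS) medium.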

[14] = qHTS assay to identify small molecule agonists of H2AX - cell viability counter screen (AID 1224847; calls by dose curve; further: top concentration of the series differs between compounds; nearly all actives have a fitted effect of over 30% in size)
Procedure, shortened: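 CHO-K1 cells plated overnight at 37C, then exposed 3 h at 37C to compounds at 15 concentrations (0.76% DMSO final). Viability by CellTiter-Glo luminescence after 30 min at room temperature.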

[15] = biological target: Nuclear receptor subfamily 1 group I member 3 (Homo sapiens) (UniProt Q14994); assay: qHTS assay to identify small molecule antagonists of the constitutive androstane receptor (CAR) signaling pathway (AID 1224838);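 further: HepG2 cells stably expressing hCAR with CYP2B6 luciferase reporter stimulated by CITCO; nearly all actives have a fitted effect of over 40% in size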; further: potency means the concentration at half of the fitted maximal effect
Nuclear receptor subfamily 1 group I member 3 (Homo sapiens), sequence (Q14994 whole entry, looked up): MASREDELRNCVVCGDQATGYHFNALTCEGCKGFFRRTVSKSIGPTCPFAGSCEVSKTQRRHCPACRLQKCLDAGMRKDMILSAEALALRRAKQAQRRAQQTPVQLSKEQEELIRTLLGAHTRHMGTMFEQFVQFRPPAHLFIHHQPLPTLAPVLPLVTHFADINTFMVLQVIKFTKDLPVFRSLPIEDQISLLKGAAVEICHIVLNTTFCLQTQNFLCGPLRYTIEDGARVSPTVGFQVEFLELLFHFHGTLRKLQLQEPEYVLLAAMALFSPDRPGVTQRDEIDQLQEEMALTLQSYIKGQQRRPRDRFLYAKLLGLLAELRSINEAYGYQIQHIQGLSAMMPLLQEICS
Procedure, shortened: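 Quantitative HTS in double-stable HepG2-CYP2B6-hCAR cells. After 4 h plating, cells get compound (15 concentrations) and CITCO at 50 nM final, incubate 24 h at 37 C, then ONE-Glo luminescence is read.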

[16] = biological target: Nuclear receptor subfamily 1 group I member 3 (Homo sapiens) (UniProt Q14994); assay: qHTS assay to identify small molecule agonists of the constitutive androstane receptor (CAR) signaling pathway (AID 1224839);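 further: HepG2 cells stably carrying human CAR and a CYP2B6 luciferase reporter; nearly all actives have a fitted effect of over 15% in size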
Procedure, shortened: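 HepG2 cells stably co-transfected with hCAR and a CYP2B6-2.2kb luciferase reporter; compounds at 15 concentrations with 0.75 uM PK11195 present. After 24 hr at 37 C, luciferase read by ONE-Glo luminescence.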

[17] = qHTS assay to identify small molecule antagonists of the estrogen related receptor signaling pathway with the pleiotropic PPARgamma coactivator (PGC) from Tox21 10K library (AID 1224841; call rule not given here; further: actives are mostly falling curves and most rising ones were filed inactive; nearly all actives have a fitted effect of over 50% in size)
Procedure, shortened: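 Compound exposure ran 18 hours at 37 C in PGC/ERR cells (2,000/well) that had first rested 6 hours in a 37 C/5% CO2 incubator. Luciferase activity was then detected with One-Glo after a 30-minute room-temperature step.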

[18] = qHTS assay to identify small molecule agonists of the estrogen related receptor signaling pathway with the pleiotropic PPARgamma coactivator (PGC) from Tox21 10K library (AID 1224842); further: nearly all actives have a fitted effect of over 15% in size
Procedure, shortened: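 PGC/ERR reporter cell line, 2,000 cells per well, incubated 6 h at 37 C before 23 nL compound in DMSO was added. After 18 h at 37 C, One-Glo luminescence read following 30 min at room temperature.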

[19] = qHTS assay to identify small molecule antagonists of the estrogen related receptor (ERR) signaling pathway from Tox21 library (AID 1224848); further: nearly all actives have a fitted effect of over 50% in size
Procedure, shortened: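 ERR reporter cell line (from NTP) seeded 2,000 cells/well, rested 6 h at 37 C/5% CO2, then pin-dosed with compounds in DMSO. After 18 h at 37 C, ONE-Glo added; luminescence read after 30 min at room temperature.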
On the % scale 0 is the no-effect control and ±100 the full control effect.

Cc1ccccc1N1CCN(CCc2nnc3n2CCCC3)CC1
inactive: outcome [1] | outcome [2] | Potency [3] | Potency [4] | Potency [5] | Potency [6] | outcome [7] | Potency [8] | outcome [9] | outcome [10] | outcome [11] | outcome [12] | outcome [13] | Potency [14]

Cc1cccc(C(=O)O)c1[N+](=O)[O-]
inactive: outcome [1] | outcome [2] | Potency [3] | Potency [4] | Potency [5] | outcome [7] | Potency [8] | Potency [15] | Potency [16] | outcome [9] | outcome [10] | outcome [11] | outcome [12] | outcome [13] | Potency [14]

Nc1nc(=O)n([C@@H]2O[C@H](CO)[C@@H](O)[C@@H]2F)cc1I
inactive: outcome [1] | outcome [2] | Potency [3] | Potency [4] | Potency [5] | Potency [6] | Potency [8] | Potency [16] | outcome [9] | outcome [10] | outcome [13] | Potency [14]

CCC(C)(CCC(C)C)C(=O)[O-].CCC(C)(CCC(C)C)C(=O)[O-].[Zn+2] (stereo not drawn)
inactive: outcome [1] | outcome [2] | Potency [3] | Potency [4] | Potency [5] | outcome [7] | Potency [8] | outcome [9] | Potency [17] | outcome [18] | outcome [11] | outcome [12] | outcome [13] | Potency [14]

C=C[C@@H](C)CCC=C(C)C
inactive: outcome [1] | outcome [2] | Potency [3] | Potency [4] | Potency [5] | Potency [6] | Potency [8] | outcome [9] | outcome [10] | outcome [11] | outcome [12] | outcome [13] | Potency [14]

CCCCC/C=C/CC(=O)OC
inactive: outcome [1] | Potency [3] | Potency [4] | Potency [5] | Potency [6] | outcome [7] | Potency [8] | outcome [9] | outcome [10] | outcome [11] | outcome [12] | outcome [13] | Potency [14]

C=CC(C)(O)CC/C=C(\C)CC (stereo not drawn)
inactive: outcome [1] | outcome [2] | Potency [3] | Potency [4] | Potency [5] | Potency [6] | outcome [7] | Potency [8] | outcome [9] | outcome [10] | outcome [11] | outcome [12] | outcome [13] | Potency [14]

C[C@H](CCC(=O)O)[C@H]1CC[C@H]2[C@@H]3[C@H](O)C[C@@H]4C[C@H](O)CC[C@]4(C)[C@H]3C[C@H](O)[C@]12C
inactive: outcome [1] | outcome [2] | Potency [3] | Potency [4] | Potency [5] | Potency [6] | Potency [8] | outcome [9] | outcome [10] | outcome [12] | outcome [13] | Potency [14]

Cc1ccc2c(c1)c1c3n2CCNC3CCC1 (stereo not drawn)
inactive: outcome [1] | outcome [2] | Potency [3] | Potency [4] | Potency [5] | Potency [6] | Potency [16] | outcome [9] | outcome [10] | outcome [11] | outcome [12] | Potency [14]
active: Potency [15] 750 nM

COCCOCCOCCOC
inactive: outcome [1] | outcome [2] | Potency [3] | Potency [4] | Potency [5] | outcome [7] | Potency [8] | outcome [9] | outcome [11] | outcome [13] | Potency [14]

COc1cc(C=O)ccc1OC(=O)C(C)C
inactive: outcome [1] | Potency [3] | Potency [4] | Potency [5] | Potency [6] | outcome [7] | Potency [8] | outcome [9] | Potency [17] | outcome [18] | outcome [10] | outcome [11] | outcome [12] | outcome [13] | Potency [14] | Potency [19]

CN(C)CCOCCN(C)CCO
inactive: outcome [1] | outcome [2] | Potency [3] | Potency [4] | Potency [5] | Potency [6] | outcome [7] | Potency [8] | outcome [9] | Potency [17] | outcome [18] | outcome [10] | outcome [11] | outcome [12] | outcome [13] | Potency [14] | Potency [19]

COc1cc2c(Nc3ccc(Br)cc3F)ncnc2cc1OCC1CCN(C)CC1
inactive: outcome [1] | outcome [2] | Potency [3] | Potency [4] | Potency [5] | Potency [6] | outcome [7] | Potency [8] | Potency [15] | Potency [16] | outcome [9] | outcome [12] | outcome [13] | Potency [14]

BrC/C=C/CBr
inactive: activity change, negative = cytotoxicity [1] -1.93% [at 15.8 µM] | activity change, negative = cytotoxicity [2] 3.13% [at 19 µM] | activity, negative = inhibition [3] 22.9% [at 19 µM] | Potency [4] | viability change, negative = cytotoxic [5] 0.661% [at 19 µM] | activity change, negative = inhibition [6] 0.329% [at 23.6 µM] | viability change, negative = cytotoxic [7] 0.935% [at 19 µM] | activity change, negative = cytotoxicity [8] -2.33% [at 19 µM] | viability change, negative = cytotoxic [9] 5.69% [at 19 µM] | activation [10] -9.51% [at 19 µM] | activity change, negative = cytotoxicity [11] -5.88% [at 15.8 µM] | activation (H2AX phosphorylation) [12] -0.0482% [at 31.6 µM] | activation [13] -1.18% [at 15.8 µM] | activity change, negative = cytotoxicity [14] 1.6% [at 31.6 µM]

CCCCCCCCCCCCOC(C)=O
inactive: outcome [1] | Potency [3] | Potency [4] | Potency [5] | outcome [7] | Potency [8] | outcome [9] | outcome [10] | outcome [11] | outcome [13] | Potency [14]

O=C(O)C(=O)Nc1cccc(-c2nn[nH]n2)c1
inactive: outcome [1] | outcome [2] | Potency [3] | Potency [4] | Potency [5] | Potency [8] | Potency [16] | outcome [9] | outcome [10] | outcome [11] | outcome [13] | Potency [14]

CC(C)c1ccccc1O
inactive: outcome [1] | outcome [2] | Potency [3] | Potency [4] | Potency [5] | Potency [6] | outcome [7] | Potency [8] | outcome [9] | outcome [11] | outcome [12] | outcome [13] | Potency [14]
